Bioassay records deposited in PubChem BioAssay by National Center for Advancing Translational Sciences (NCATS).
Compounds with a hit are over-represented: about 8.2% of the library has one in this group of screens.
MCF10A rerep: A quantitative high throughput screen for small molecules that induce DNA re-replication in MCF 10a normal breast cells. MCF 10A DNA re-replication, Hoechst nuclear intensity, 48 h. Potency, µM (top dose mostly 46.1 µM), actives largely listed as activators. 350,000 compounds, 2.9% hits. AID 624296, 2012; note: nearly all actives have a fitted effect of over 50% in size
ELG1 repair inh: qHTS screen for small molecules that inhibit ELG1-dependent DNA repair in human embryonic kidney (HEK293T) cells expressing luciferase-tagged ELG1; 330,000 compounds, 2.3% hits; Potency, µM (highest dose often 46.1 µM), actives largely listed as inhibitors; HEK293T ELG1-luciferase reporter, luminescence, 16 h; DNA damage induced by 5-fluorouridine; note: nearly all actives have a fitted effect of over 55% in size
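Reporter activity after DNA damage by 5-fluorouridine is monitored. Compound-treated cells incubate 16 hr at 37 °C, then ONE-Glo is added for 30 min before luminescence reading.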
KB-3-1 tox: qHTS assay for MDR1-selective chemotherapeutics: Primary screen using the parental adenocarcinoma cell KB-3-1. KB-3-1 viability, CellTiter-Glo ATP luminescence, 72 h. Potency, µM (highest dose often 46.1 µM), usual class: cytotoxic. 400,000 compounds, 1.4% hits. AID 1347075, 2019; note: nearly all actives have a fitted effect of over 60% in size
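KB-3-1 cells, DMEM (no phenol red) + 10% FBS; compound by pin transfer, 72 h, 37 °C. Readout: CellTiter-Glo luminescence after 10 min. Data normalized, curve-fitted.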
KB-V1 cytotox: qHTS assay for MDR1-selective chemotherapeutics: Primary screen using the drug-selected MDR subline cells KB-V1; Potency, µM (titrated, usually from 46.1 µM), hits mostly cytotoxic; AID 1347076, 2019; 400,000 compounds, 3.4% hits; KB-V1 MDR cells viability, CellTiter-Glo, 72 h; note: nearly all actives have a fitted effect of over 60% in size
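In this primary screen, KB-V1 cells overexpressing P-gp are incubated with library compounds (lowest to highest concentration) for 72 h at 37 degrees C before a luminescent ATP viability read.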
SW480 rereplic: A quantitative high throughput screen for small molecules that induce DNA re-replication in SW480 colon adenocarcinoma cells; SW480 DNA re-replication, Hoechst DNA content imaging, 48 h; Potency, µM (top dose mostly 46.1 µM), hits mostly activators; 340,000 compounds, 1.8% hits; AID 624297, 2012; note: nearly all actives have a fitted effect of over 55% in size
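Treated cells incubate 48 hr (37 C, 5% CO2), are stained 40 min with Hoechst, and nuclear fluorescence is enumerated; a rise in nuclei with high DNA signal marks re-replication.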
A number is an active result. Calls come from the whole dose curve; as a rule, active = well fitted curve in the direction sought with a large enough effect; inconclusive = small, poorly fitted or top-dose-only effect, or another doubt; inactive = no such curve, though single readings can be large; an effect the other way counts as inactive or inconclusive.

Results for O=C(CSc1nc(Nc2ccccc2)nc(N2CCOCC2)n1)Nc1cccc([N+](=O)[O-])c1 ?
MCF10A rerep: inactive; ELG1 repair inh: 21µM; KB-3-1 tox: inactive; KB-V1 cytotox: inconclusive; SW480 rereplic: inactive

Results for Cc1cc(C)n(-c2ccc(Cl)c(C(=O)OCC(N)=O)n2)n1 ?
MCF10A rerep: inactive; ELG1 repair inh: inactive; KB-3-1 tox: inactive; KB-V1 cytotox: inactive; SW480 rereplic: inactive

Results for CCOC(=O)c1sc(NC(=O)c2ccc(S(=O)(=O)N(CC)CC)cc2)nc1C ?
MCF10A rerep: inactive; ELG1 repair inh: inconclusive; KB-3-1 tox: inactive; KB-V1 cytotox: inactive; SW480 rereplic: inactive

Results for Cc1ccc(S(=O)(=O)N2CC3(O)CN(C(=O)OC(C)C)N(C(=O)OC(C)C)CC3(OC(=O)NCC3CCCCC3)C2)cc1 (centres undefined) ?
KB-3-1 tox: inconclusive; KB-V1 cytotox: inactive

What do the screens show for `CC(OC(=O)c1ccccc1OCCOc1ccccc1)C(=O)Nc1ccc(Br)cc1` (centres undefined)?
KB-3-1 tox: inactive; KB-V1 cytotox: inactive

Results for CCOc1cc(CN2CCN(c3cccc(C(F)(F)F)c3)CC2)ccc1OC ?
MCF10A rerep: inactive; ELG1 repair inh: 26µM; KB-3-1 tox: inactive; KB-V1 cytotox: inconclusive; SW480 rereplic: inactive

How did CCOc1ccccc1Nc1nc(-c2cccc(Cl)c2)c2c(n1)-c1ccccc1OC2 do in these assays?
KB-3-1 tox: inactive; KB-V1 cytotox: inactive

Results for CC(C)C(=O)c1cc2c(cc1NC(=O)c1ccccc1)OCCO2 ?
MCF10A rerep: inconclusive; ELG1 repair inh: inactive; KB-3-1 tox: inactive; KB-V1 cytotox: inactive; SW480 rereplic: inactive

Results for O=C(OCc1cc(Cl)cc2c1OCOC2)c1cccnc1Cl ?
MCF10A rerep: inactive; ELG1 repair inh: inconclusive; KB-3-1 tox: inactive; KB-V1 cytotox: inactive; SW480 rereplic: inactive

Results for CCc1nc2ccc(C(=O)NC3CCN(Cc4ccccc4)CC3)cn2c1N(C)Cc1cc2ccccc2s1 ?
KB-3-1 tox: inconclusive; KB-V1 cytotox: 10µM

Results for COc1cccc(CNC(=O)CSc2ccc(-c3sc(-c4ccccc4)nc3C)nn2)c1 ?
KB-3-1 tox: inactive; KB-V1 cytotox: inconclusive

What do the screens show for `CC(C)C(=O)c1cc2c(cc1NC(=O)Nc1cccc3ccccc13)OCCO2`?
ELG1 repair inh: 23.1µM

How did CC(=O)Nc1cccc(C(=O)/C=C/c2ccc(Br)cc2)c1 do in these assays?
MCF10A rerep: 5.8µM; ELG1 repair inh: inconclusive; KB-3-1 tox: inactive; KB-V1 cytotox: inconclusive; SW480 rereplic: 20.6µM

How did C/C(=N\NC(=O)CNc1cccc(C(F)(F)F)c1)c1cccs1 do in these assays?
MCF10A rerep: inactive; ELG1 repair inh: inactive; KB-3-1 tox: inactive; KB-V1 cytotox: inconclusive; SW480 rereplic: inactive

How did COc1cccc(/C=N/NC(=O)NC23CC4CC(CC(C4)C2)C3)c1O do in these assays?
MCF10A rerep: inactive; KB-3-1 tox: inconclusive; KB-V1 cytotox: inconclusive; SW480 rereplic: inactive

Results for CC(C)(C)C1CCC(CN2C(Nc3ccccc3)=NC[C@@H]2Cc2ccccc2)CC1 (some centres undefined) ?
MCF10A rerep: inactive; ELG1 repair inh: inactive; KB-3-1 tox: inconclusive; KB-V1 cytotox: 18µM; SW480 rereplic: inconclusive

Results for Nc1ccc(-c2nc(-c3ccccc3)nc3ccccc23)cc1 ?
MCF10A rerep: 16.4µM; ELG1 repair inh: inactive; KB-3-1 tox: inactive; KB-V1 cytotox: inactive; SW480 rereplic: 23.1µM

Results for O=C1[C@H](Oc2ccccc2)[C@@H](c2ccncc2)N1c1ccncc1 ?
MCF10A rerep: inconclusive; ELG1 repair inh: inactive; KB-3-1 tox: inactive; KB-V1 cytotox: inactive; SW480 rereplic: inactive

Results for CCc1ccccc1N(C)C(=O)C1CCCN(c2ncnc3c2nc2n3CCCCC2)C1 (centres undefined) ?
KB-3-1 tox: inactive; KB-V1 cytotox: inconclusive

Results for O=C1N(c2ccccc2C(F)(F)F)O[C@]1(c1ccccc1)C1CCCCC1 ?
MCF10A rerep: 18µM; ELG1 repair inh: inconclusive; KB-3-1 tox: inactive; KB-V1 cytotox: inactive; SW480 rereplic: 13µM

Results for COc1cc(OC)cc(C(=O)NCC(=O)OCc2ccc(Cl)c(Cl)c2)c1 ?
MCF10A rerep: inactive; ELG1 repair inh: inactive; KB-3-1 tox: inactive; KB-V1 cytotox: inconclusive; SW480 rereplic: inactive

Results for CCN=C1S/C(=C\c2cn(C(C)=O)nc2-c2ccccc2)C(=O)N1CC ?
MCF10A rerep: inconclusive; ELG1 repair inh: inconclusive; KB-3-1 tox: inactive; KB-V1 cytotox: 18µM; SW480 rereplic: inactive

What do the screens show for `COCCNc1nc(Nc2ccc(C(=O)OC)cc2)c2sccc2n1`?
KB-3-1 tox: inactive; KB-V1 cytotox: inactive

How did Cc1cc(C)c2sc(NNC(=O)c3ccc(S(=O)(=O)N4CCc5ccccc5C4)cc3)nc2c1 do in these assays?
MCF10A rerep: inconclusive; ELG1 repair inh: inactive; KB-3-1 tox: inconclusive; KB-V1 cytotox: inactive; SW480 rereplic: 5.17µM

Results for CCOC(=O)N1CCN(c2c(-c3ccccc3)c3cc(Cl)ccc3[nH]c2=O)CC1 ?
MCF10A rerep: inactive; ELG1 repair inh: inactive; KB-3-1 tox: inconclusive; KB-V1 cytotox: 9.2µM; SW480 rereplic: inactive

What do the screens show for `CCCCN(CCCC)CCCN1CC(=O)N2[C@@H](Cc3c([nH]c4ccccc34)C2(C)C)C1=O`?
MCF10A rerep: inactive; ELG1 repair inh: inactive; KB-3-1 tox: inactive; KB-V1 cytotox: inactive; SW480 rereplic: inactive

What do the screens show for `O=C(CCl)N=c1sccn1Cc1ccc(Cl)cc1Cl`?
MCF10A rerep: inconclusive; ELG1 repair inh: inconclusive; KB-3-1 tox: inconclusive; KB-V1 cytotox: 18µM; SW480 rereplic: inconclusive

Results for CC(O)(c1cccnc1)c1nc(-c2ccc3ccccc3c2)cs1 (centres undefined) ?
KB-3-1 tox: inconclusive; KB-V1 cytotox: 6.5µM

How did O=C(Nc1ncn[nH]1)c1ccc(Cl)c(S(=O)(=O)N2CCCCCC2)c1 do in these assays?
MCF10A rerep: inactive; ELG1 repair inh: inconclusive; KB-3-1 tox: inactive; KB-V1 cytotox: 21µM; SW480 rereplic: inactive

How did O=C1CCCC2=C1C1(CCCC1)N=C(Nc1nc3cc4ccccc4cc3o1)N2 do in these assays?
KB-3-1 tox: inactive; KB-V1 cytotox: inactive

How did COCCCn1c(=NC(=O)c2ccccc2)c(C#N)cc2c(=O)n3cccc(C)c3nc21 do in these assays?
MCF10A rerep: 6.51µM; ELG1 repair inh: inconclusive; KB-3-1 tox: inactive; KB-V1 cytotox: inactive; SW480 rereplic: inactive
